Data: ChEMBL document CHEMBL2218924, “A broad activity screen in support of a chemogenomic map for kinase signalling research and drug discovery” (Biochem J, 2013)

Assays:
[1] = biological target: T1, Serine/threonine-protein kinase 3 (Homo sapiens) (UniProt Q13188); conditions: at 1 µM
T1 sequence (whole entry): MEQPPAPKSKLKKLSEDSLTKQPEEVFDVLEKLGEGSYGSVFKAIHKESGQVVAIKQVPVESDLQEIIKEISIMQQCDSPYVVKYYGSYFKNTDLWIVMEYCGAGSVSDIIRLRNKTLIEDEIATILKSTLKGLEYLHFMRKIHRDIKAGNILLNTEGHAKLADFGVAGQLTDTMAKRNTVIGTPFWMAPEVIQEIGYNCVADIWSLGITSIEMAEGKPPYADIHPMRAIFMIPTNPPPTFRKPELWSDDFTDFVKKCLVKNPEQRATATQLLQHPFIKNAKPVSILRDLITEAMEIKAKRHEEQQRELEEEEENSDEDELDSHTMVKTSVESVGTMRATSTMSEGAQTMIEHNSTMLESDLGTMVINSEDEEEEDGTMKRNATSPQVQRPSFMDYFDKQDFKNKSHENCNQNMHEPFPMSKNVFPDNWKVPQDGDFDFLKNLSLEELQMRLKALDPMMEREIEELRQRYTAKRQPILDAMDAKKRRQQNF

[2] = biological target: T1, Serine/threonine-protein kinase 3 (Homo sapiens); conditions: at 10 µM
[3] = biological target: Serine/threonine-protein kinase 24 (Homo sapiens) (UniProt Q9Y6E0); conditions: at 1 µM
Sequence of Serine/threonine-protein kinase 24 (Homo sapiens) (Q9Y6E0 whole entry, looked up): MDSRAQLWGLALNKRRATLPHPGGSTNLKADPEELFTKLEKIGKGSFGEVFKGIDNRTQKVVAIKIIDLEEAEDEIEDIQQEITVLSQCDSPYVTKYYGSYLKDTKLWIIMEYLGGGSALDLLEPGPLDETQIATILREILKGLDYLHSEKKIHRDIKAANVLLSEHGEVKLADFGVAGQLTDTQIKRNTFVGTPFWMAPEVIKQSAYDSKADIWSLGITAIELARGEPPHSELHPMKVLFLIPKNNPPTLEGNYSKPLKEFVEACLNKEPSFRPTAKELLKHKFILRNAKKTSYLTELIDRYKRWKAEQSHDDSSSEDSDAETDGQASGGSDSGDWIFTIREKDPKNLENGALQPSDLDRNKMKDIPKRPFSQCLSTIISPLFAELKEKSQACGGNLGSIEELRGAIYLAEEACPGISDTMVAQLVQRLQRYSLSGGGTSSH

[4] = biological target: Serine/threonine-protein kinase 24 (Homo sapiens) (UniProt Q9Y6E0); conditions: at 10 µM
[5] = biological target: T2, Tyrosine-protein kinase Mer (Homo sapiens) (UniProt Q12866); conditions: at 1 µM
T2 sequence (whole entry): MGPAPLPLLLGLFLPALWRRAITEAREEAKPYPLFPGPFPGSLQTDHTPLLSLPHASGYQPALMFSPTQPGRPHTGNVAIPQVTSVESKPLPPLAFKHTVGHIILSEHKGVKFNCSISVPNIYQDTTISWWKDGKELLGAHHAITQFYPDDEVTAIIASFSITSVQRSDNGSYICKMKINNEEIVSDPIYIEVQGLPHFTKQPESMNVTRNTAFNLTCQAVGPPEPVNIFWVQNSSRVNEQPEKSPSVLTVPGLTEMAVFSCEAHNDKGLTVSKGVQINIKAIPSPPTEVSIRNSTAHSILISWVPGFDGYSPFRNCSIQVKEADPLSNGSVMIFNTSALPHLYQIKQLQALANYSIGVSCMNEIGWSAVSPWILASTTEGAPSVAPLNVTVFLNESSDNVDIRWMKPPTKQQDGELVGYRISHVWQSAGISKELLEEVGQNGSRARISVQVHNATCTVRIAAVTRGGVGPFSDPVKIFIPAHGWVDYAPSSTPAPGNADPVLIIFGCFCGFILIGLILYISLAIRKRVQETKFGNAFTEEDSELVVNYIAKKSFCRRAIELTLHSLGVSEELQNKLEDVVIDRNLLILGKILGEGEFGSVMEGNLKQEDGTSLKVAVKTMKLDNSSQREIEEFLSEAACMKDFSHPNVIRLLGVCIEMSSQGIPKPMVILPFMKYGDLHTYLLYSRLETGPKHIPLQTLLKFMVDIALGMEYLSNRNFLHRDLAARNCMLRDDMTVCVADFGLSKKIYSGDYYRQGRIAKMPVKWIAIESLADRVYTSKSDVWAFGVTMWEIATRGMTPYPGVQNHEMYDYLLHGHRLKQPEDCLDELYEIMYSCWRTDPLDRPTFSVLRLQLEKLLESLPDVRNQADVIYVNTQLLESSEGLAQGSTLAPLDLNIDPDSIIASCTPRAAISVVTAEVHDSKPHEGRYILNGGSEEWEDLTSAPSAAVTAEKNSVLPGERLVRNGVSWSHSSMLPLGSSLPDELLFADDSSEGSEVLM

[6] = biological target: T2, Tyrosine-protein kinase Mer (Homo sapiens); conditions: at 10 µM
[7] = biological target: Hepatocyte growth factor receptor (Homo sapiens) (UniProt P08581); conditions: at 1 µM
Sequence of Hepatocyte growth factor receptor (Homo sapiens) (P08581 whole entry): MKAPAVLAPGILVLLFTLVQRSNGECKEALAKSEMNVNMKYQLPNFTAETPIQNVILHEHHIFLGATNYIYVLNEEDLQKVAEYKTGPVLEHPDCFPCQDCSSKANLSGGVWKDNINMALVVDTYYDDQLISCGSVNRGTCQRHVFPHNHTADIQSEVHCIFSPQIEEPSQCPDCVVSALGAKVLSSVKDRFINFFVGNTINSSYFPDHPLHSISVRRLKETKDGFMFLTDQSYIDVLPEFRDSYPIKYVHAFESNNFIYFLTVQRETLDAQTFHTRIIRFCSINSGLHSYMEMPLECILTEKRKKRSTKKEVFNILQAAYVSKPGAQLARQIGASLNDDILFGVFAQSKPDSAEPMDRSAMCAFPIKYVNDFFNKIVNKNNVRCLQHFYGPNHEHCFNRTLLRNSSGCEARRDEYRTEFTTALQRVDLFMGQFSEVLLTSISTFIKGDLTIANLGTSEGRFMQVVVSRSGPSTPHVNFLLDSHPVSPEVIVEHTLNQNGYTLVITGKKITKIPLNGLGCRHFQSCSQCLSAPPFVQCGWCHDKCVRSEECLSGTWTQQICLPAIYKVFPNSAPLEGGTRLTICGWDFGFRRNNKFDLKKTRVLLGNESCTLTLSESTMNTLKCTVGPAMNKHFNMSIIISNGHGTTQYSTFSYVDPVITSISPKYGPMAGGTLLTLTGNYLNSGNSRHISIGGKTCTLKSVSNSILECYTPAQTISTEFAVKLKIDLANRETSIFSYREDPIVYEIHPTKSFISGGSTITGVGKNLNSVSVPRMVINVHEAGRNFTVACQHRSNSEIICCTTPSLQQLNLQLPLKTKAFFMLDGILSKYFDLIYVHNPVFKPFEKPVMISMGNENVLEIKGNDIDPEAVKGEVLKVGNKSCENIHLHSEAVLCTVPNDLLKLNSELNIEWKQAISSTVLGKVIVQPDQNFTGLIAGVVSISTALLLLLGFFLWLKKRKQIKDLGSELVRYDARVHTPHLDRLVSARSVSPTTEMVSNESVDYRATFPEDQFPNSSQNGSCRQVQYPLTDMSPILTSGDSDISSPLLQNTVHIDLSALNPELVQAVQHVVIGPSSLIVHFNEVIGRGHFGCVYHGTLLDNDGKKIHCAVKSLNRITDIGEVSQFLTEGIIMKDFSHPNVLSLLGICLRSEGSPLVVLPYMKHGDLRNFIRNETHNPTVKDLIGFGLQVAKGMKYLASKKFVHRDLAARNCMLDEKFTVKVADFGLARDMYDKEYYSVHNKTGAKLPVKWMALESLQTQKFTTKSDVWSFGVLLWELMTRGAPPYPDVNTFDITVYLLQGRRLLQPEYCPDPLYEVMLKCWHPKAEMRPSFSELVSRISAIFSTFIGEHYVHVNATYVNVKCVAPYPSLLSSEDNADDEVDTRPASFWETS

[8] = biological target: Hepatocyte growth factor receptor (Homo sapiens) (UniProt P08581); conditions: at 10 µM
[9] = biological target: MAP kinase-interacting serine/threonine-protein kinase 2 (Homo sapiens) (UniProt Q9HBH9); conditions: at 1 µM
Sequence of MAP kinase-interacting serine/threonine-protein kinase 2 (Homo sapiens) (Q9HBH9 whole entry, looked up): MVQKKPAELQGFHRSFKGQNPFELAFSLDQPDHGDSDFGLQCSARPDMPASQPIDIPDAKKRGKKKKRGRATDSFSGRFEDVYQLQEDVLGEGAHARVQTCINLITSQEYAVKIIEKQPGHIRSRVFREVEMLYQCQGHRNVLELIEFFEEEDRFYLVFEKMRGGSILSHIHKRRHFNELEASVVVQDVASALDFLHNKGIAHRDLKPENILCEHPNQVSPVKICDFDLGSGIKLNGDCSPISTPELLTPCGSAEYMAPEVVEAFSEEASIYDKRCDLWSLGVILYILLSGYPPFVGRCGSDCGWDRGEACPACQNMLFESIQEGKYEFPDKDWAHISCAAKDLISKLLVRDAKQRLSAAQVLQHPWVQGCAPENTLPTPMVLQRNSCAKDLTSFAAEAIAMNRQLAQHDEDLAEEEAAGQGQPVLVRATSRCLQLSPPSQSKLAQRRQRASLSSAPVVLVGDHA

[10] = biological target: MAP kinase-interacting serine/threonine-protein kinase 2 (Homo sapiens) (UniProt Q9HBH9); conditions: at 10 µM
[11] = biological target: T3, Muscle, skeletal receptor tyrosine-protein kinase (Homo sapiens) (UniProt O15146); conditions: at 1 µM
T3 sequence (whole entry): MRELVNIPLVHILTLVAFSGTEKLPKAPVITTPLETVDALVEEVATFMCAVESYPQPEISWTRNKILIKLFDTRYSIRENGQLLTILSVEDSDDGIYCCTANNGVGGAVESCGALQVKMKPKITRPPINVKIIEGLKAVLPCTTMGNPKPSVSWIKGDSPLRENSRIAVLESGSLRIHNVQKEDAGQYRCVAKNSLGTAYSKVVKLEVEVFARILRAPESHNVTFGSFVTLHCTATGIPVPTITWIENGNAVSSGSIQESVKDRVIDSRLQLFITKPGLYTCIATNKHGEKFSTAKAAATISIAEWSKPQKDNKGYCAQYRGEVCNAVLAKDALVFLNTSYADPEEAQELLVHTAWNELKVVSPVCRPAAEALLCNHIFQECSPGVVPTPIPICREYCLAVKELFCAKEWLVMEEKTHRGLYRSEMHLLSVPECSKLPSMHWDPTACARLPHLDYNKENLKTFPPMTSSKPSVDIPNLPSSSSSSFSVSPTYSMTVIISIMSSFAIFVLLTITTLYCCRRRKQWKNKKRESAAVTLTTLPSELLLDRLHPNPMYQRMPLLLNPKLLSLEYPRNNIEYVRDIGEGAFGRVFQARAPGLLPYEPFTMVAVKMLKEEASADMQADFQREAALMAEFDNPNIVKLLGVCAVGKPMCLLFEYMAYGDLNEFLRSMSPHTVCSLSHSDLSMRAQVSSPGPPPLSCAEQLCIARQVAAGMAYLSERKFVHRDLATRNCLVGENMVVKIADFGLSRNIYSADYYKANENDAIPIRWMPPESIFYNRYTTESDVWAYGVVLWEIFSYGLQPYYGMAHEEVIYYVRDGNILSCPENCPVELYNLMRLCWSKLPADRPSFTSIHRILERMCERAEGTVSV

[12] = biological target: T3, Muscle, skeletal receptor tyrosine-protein kinase (Homo sapiens); conditions: at 10 µM
[13] = biological target: T4, Serine/threonine-protein kinase Nek11 (Homo sapiens) (UniProt Q8NG66); conditions: at 1 µM
T4 sequence (whole entry): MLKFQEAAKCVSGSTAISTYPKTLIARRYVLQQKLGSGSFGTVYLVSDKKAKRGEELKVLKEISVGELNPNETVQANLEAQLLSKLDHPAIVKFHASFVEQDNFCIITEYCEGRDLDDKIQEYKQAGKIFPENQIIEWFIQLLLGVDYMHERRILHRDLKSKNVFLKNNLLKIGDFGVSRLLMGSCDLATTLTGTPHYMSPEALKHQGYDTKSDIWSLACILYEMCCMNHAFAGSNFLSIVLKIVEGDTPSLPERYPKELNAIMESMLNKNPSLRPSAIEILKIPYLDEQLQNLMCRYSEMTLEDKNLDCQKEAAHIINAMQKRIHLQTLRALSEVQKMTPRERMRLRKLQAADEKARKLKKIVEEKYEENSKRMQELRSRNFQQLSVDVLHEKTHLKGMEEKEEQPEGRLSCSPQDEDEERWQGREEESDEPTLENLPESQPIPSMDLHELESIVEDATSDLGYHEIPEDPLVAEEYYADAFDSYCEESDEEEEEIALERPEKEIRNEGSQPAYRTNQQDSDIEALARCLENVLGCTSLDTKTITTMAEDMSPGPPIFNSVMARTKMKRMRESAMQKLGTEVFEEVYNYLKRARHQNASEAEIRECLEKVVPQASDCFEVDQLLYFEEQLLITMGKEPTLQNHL

[14] = biological target: T4, Serine/threonine-protein kinase Nek11 (Homo sapiens); conditions: at 10 µM
[15] = biological target: T5, Serine/threonine-protein kinase Nek2 (Homo sapiens) (UniProt P51955); conditions: at 1 µM
T5 sequence (whole entry): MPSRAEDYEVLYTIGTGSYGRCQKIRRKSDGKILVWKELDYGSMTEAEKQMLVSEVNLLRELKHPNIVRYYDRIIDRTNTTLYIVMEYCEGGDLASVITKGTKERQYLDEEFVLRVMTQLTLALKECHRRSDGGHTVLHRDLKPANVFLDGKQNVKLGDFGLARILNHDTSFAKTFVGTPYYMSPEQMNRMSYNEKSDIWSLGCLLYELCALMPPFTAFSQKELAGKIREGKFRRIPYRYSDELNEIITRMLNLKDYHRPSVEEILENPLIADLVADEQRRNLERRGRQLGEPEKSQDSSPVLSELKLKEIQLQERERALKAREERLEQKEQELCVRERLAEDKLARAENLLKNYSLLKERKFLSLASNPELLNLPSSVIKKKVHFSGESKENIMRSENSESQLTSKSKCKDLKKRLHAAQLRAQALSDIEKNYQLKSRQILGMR

[16] = biological target: T5, Serine/threonine-protein kinase Nek2 (Homo sapiens); conditions: at 10 µM
[17] = biological target: T6, Serine/threonine-protein kinase Nek3 (Homo sapiens) (UniProt P51956); conditions: at 1 µM
T6 sequence (whole entry): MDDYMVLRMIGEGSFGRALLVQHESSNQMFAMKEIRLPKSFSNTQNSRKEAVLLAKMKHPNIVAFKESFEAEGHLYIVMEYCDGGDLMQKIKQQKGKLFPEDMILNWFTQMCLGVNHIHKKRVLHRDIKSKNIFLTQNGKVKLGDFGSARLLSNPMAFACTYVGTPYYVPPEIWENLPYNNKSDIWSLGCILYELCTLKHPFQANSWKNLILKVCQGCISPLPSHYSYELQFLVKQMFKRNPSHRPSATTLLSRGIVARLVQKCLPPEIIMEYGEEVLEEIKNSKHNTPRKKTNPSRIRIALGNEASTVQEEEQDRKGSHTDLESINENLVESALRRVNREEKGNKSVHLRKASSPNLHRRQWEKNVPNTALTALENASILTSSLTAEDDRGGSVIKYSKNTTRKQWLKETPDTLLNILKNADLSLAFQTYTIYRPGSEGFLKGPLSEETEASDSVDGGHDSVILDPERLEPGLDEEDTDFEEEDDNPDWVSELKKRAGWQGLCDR

[18] = biological target: T6, Serine/threonine-protein kinase Nek3 (Homo sapiens); conditions: at 10 µM
[19] = biological target: Serine/threonine-protein kinase tousled-like 2 (Homo sapiens) (UniProt Q86UE8); conditions: at 1 µM
Sequence of Serine/threonine-protein kinase tousled-like 2 (Homo sapiens) (Q86UE8 whole entry, looked up): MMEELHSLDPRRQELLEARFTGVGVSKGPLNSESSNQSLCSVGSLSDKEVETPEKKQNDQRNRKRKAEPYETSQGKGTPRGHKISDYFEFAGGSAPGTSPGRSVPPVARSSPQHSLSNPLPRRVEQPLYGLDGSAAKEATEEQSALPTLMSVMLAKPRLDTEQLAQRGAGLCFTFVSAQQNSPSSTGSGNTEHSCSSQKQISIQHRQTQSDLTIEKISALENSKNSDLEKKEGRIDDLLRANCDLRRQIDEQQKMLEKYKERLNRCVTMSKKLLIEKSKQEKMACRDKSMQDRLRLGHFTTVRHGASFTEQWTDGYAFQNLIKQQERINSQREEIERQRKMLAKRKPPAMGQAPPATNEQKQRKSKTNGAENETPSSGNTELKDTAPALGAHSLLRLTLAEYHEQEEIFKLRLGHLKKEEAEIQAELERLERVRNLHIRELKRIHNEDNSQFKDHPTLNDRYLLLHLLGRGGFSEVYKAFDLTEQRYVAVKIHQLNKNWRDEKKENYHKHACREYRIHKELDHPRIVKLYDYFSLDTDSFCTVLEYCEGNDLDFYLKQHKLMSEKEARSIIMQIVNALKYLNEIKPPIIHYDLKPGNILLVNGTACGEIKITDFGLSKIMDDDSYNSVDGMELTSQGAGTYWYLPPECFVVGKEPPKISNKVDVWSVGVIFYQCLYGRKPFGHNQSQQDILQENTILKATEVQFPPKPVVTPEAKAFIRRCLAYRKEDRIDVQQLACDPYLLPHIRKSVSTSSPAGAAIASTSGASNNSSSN

[20] = biological target: Serine/threonine-protein kinase tousled-like 2 (Homo sapiens) (UniProt Q86UE8); conditions: at 10 µM

Structure (SMILES) | residual activity [1] | residual activity [2] | residual activity [3] | residual activity [4] | residual activity [5] | residual activity [6] | residual activity [7] | residual activity [8] | residual activity [9] | residual activity [10] | residual activity [11] | residual activity [12] | residual activity [13] | residual activity [14] | residual activity [15] | residual activity [16] | residual activity [17] | residual activity [18] | residual activity [19] | residual activity [20]
O=C(O)c1ccc2c3c1cccc3c(=O)n1c3ccccc3nc21 | 103% | 81% | 97% | 67% | 80% | 28% | 130% | 73% | 67% | 23% | 105% | 94% | 80% | 93% | 123% | 102% | 93% | 97% | 104% | 97%
N#CCCc1ccc2c(c1)-c1[nH]c3ccc([N+](=O)[O-])cc3c1CC(=O)N2 | 27% | 7% | 37% | 12% | – | – | – | – | 72% | 42% | 68% | 32% | – | 72% | – | – | 79% | 67% | – | –
COc1ccc(S(=O)(=O)N(CCO)c2ccccc2CN(C)C/C=C/c2ccc(Cl)cc2)cc1 | 99% | 78% | 78% | 69% | 93% | 83% | 113% | 120% | 106% | 96% | 79% | 79% | 95% | 109% | 105% | 102% | 80% | 92% | 92% | 85%
N#Cc1cnc2cnc(NCc3cccnc3)cc2c1Nc1ccc(F)c(Cl)c1 | 42% | 4% | 27% | 15% | – | – | – | – | 98% | 79% | 93% | 60% | 88% | 79% | – | – | 37% | 46% | 73% | 47%
O=C1Nc2ccccc2/C1=C1/Nc2ccccc2/C1=N\OCCC(O)CO (centres undefined) | 4% | 1% | 27% | 3% | 1% | -1% | 45% | 37% | 66% | 44% | 20% | 3% | 41% | 35% | – | – | 71% | – | 38% | 6%
c1ccc(-c2n[nH]cc2-c2ccnc3ccccc23)nc1 | 88% | 88% | 66% | 65% | 98% | 85% | 108% | 90% | 109% | 98% | 105% | 79% | 98% | 96% | 82% | 101% | – | – | 96% | 99%
CCN(CC)C(=O)c1ccc(Nc2nc(OCC3CCCCC3)c3nc[nH]c3n2)cc1 | 66% | 7% | 63% | 16% | 15% | 0% | 45% | 9% | – | 44% | 32% | 4% | 67% | 41% | 68% | 11% | 47% | 18% | – | –
COc1cc2ncnc(N3CCN(C(=O)Nc4ccc(Oc5ccccc5)cc4)CC3)c2cc1OC | 98% | 86% | 98% | 117% | 97% | 60% | 114% | – | 92% | 64% | 71% | 49% | 110% | 115% | 81% | 82% | 110% | 87% | 88% | 88%
Nc1n[nH]c2nnc(-c3c(-c4ccccc4)nn4ccccc34)cc12 | 79% | 91% | – | 15% | 86% | 57% | 78% | 88% | 96% | 101% | – | 86% | 107% | 97% | 91% | 86% | 83% | 87% | 89% | 82%
